# From PubChem BioAssay AID463190 (Sanford-Burnham Center for Chemical Genomics, 2010)
# The campaign covered roughly 330,000 compounds. About 7,300 (2.2%) were called active. This excerpt belongs to a sample that is enriched for actives. Values without a mark were called inactive.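 The calls were made as follows: active = inhibition of at least 40%; inactive = the rest.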
# Assay: growth inhibitors of tim10-1 mutant yeast, primary screen, luminescence, uHTS (AID 463190);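 also: mutant grown at 25 °C; 0% = DMSO wells with yeast and 100% = wells holding no yeast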
# Conditions: S. cerevisiae tim10-1 ts strain growth, BacTiter-Glo, 24 h; at 20 µM; hits give high values
row,Structure (SMILES),inhibition
1,ONC(=Nc1ccccc1)c1ccccc1Cl,18.6%
2,COc1ccc(N2CCN(C(CNS(=O)(=O)c3ccc(C)cc3)c3ccccc3)CC2)cc1 (configuration not stated),4.98%
3,Cc1ccc(C(=O)NNC(=O)CSc2nnc3ccccn23)cc1,4.3%
4,O=C(COC(=O)CCOc1ccccc1)Nc1cc(S(=O)(=O)N2CCCCC2)ccc1Cl,46.3% (active)
5,O=C(CN1CCN(c2ncc(C(F)(F)F)cc2Cl)CC1)Nc1ccc2c(c1)OCO2,28.8%
6,CC(Oc1cccc(NC(=O)c2cccs2)c1)C(=O)c1ccccc1 (configuration not stated),27.6%
7,O=C(NCc1ccncc1)c1ccc(NS(=O)(=O)c2cccc([N+](=O)[O-])c2)cc1,-9.55%
8,CN(C)N1C(N)=C(C#N)C(c2ccc(Br)cc2)C2=C1CCCC2=O (configuration not stated),43.6% (active)
9,O=C(C(=O)N1CCc2ccccc2C1)c1c[nH]c2ccccc12,40.7% (active)
10,S=C(NCCCc1ccccc1)Nc1ccc(Br)cc1,64.1% (active)
11,Cc1cc(OCCCC(=O)NCCN2C(=O)S/C(=C\c3cccnc3)C2=O)ccc1Cl,19.9%
12,OC(COCCC12CC3CC(CC(C3)C1)C2)CN1CCCCC1 (configuration not stated),4.4%
13,COc1ccc(C(=O)NC(=S)Nc2ccccc2N2CCN(S(C)(=O)=O)CC2)cc1OC,25%
14,COc1ccc(NS(=O)(=O)c2ccc3oc(SCC(N)=O)nc3c2)cc1,6.21%
15,O=C(NCCN1C(=O)S/C(=C\c2cccnc2)C1=O)c1ccc(S(=O)(=O)N2CCCC2)cc1,18.6%
16,CCOC(=O)c1cnc(SCc2nc(N)nc(Nc3ccc(OC)cc3)n2)nc1N,17.6%
17,Cn1c2ccccc2c2c(C(=O)N3CCN(c4ccc(F)cc4)CC3)cn(C3CCCC3)c(=O)c21,36.7%
18,Cc1n[nH]c(=O)c2c(NC(=O)COC(=O)c3ncc(Cl)c(Cl)c3Cl)oc(C)c12,10.5%
19,COC(=O)c1cc(S(=O)(=O)NCC2CCN(Cc3ccc(Cl)cc3)CC2)cn1C,-24.4%
20,Cc1cc(C)c2c(n1)sc1c(=O)n(-c3ccccc3)c(=O)[nH]c12,4.48%
21,O=C(c1ccccn1)c1ncc(C(F)(F)F)cc1Cl,7.58%
22,CC(C)(C)Nc1nc(-c2ccccn2)nc2ccccc12,-7.74%
23,C[C@@H](C(=O)N1CCNCC1)n1cc(CCC(=O)O)nn1,-7.39%

row,Structure (SMILES),inhibition
1,O=C(c1ccccc1)N1CCC(CC2CC(c3ccc(Cl)cc3)=NO2)(C(=O)NCC2CCCCC2)CC1 (configuration not stated),41.2% (active)
2,Cc1c(NC(=O)Nc2ccccc2Cl)sc(=S)n1C,12%
3,CCOc1cccc(-c2nn3c(-c4ccccn4)nnc3s2)c1,42% (active)
4,COC(=O)c1cc2c(ccn2C)n1C,-6.2%
5,CN(NC(=O)c1ccccc1F)c1nc(C(F)(F)F)nc2ccccc12,6.21%
6,CC1CCN(C(=O)c2ccc(CSc3ccc(Cl)cc3)cc2)CC1,24.5%
7,COc1ccc(C(C)=O)cc1COc1ccc(Cl)c(C)c1,3.35%
8,Cc1ccc(C)c(N2CCN(C(=O)CCCCCn3c(=S)[nH]c4ccc(N5CCOCC5)cc4c3=O)CC2)c1,0.092%
9,O=C(O)c1cc([N+](=O)[O-])c(Nc2cccc3ccccc23)c([N+](=O)[O-])c1,7.28%
10,CCCCNC(=O)Cn1nc(C)c(S(=O)(=O)N2CCOCC2)c1C,-10.1%
11,COc1ccc(C(=O)Nc2nc(-c3ccc(OC)cc3)c(-c3ccc([N+](=O)[O-])cc3)s2)cc1,14.1%
12,COc1ccc(NC(=O)CCNC(=O)Cn2cnc3sc4c(c3c2=O)CCCC4)cc1OC,-10.3%
13,C/C(=N\Nc1nc(Nc2ccccc2)nc(N2CCOCC2)n1)c1cccs1,41.3% (active)
14,CCOC(=O)CC(NC(=O)C1c2ccccc2Oc2ccccc21)c1ccc(C)cc1 (configuration not stated),5.58%
15,COC(=O)c1c(C(=O)OC)c2n(c1C)CCS2,-20.7%
16,S=c1[nH]nc(-c2cccnc2)n1/N=C/C(Cl)=C\c1ccccc1,41.6% (active)
17,Cc1nc2ccc(C(=O)N3CCSCC3)cc2s1,4.92%
18,COC(=O)c1ccc(NC(=O)c2ccccc2NS(=O)(=O)c2ccccc2)cc1,40.3% (active)
19,Cc1ccc(CSCC(N)C(=O)O)cc1 (configuration not stated),13.8%
20,CCn1c(C)cc(=O)cc1-c1ccc(Cl)cc1,8.56%
21,CC(=O)c1cccc(OCC(=O)OCC(=O)Nc2cc(S(=O)(=O)N3CCCCC3)ccc2C)c1,1.6%
22,Nc1c(N(CCO)C(=O)C2CCCCC2)c(=O)[nH]c(=O)n1Cc1ccccc1,15.1%
23,O=C(CSc1nc(Nc2ccccc2)nc(N2CCOCC2)n1)Nc1cc(Cl)ccc1O,-0.275%

row,Structure (SMILES),inhibition
1,COc1ccc(Cl)cc1NC(=O)[C@@H]1CCCN1C(=O)c1cccs1,33.9%
2,CCC1CCCCN1CCCNC(=O)c1cc2c(Cl)nc3ccccc3c2s1 (configuration not stated),32.7%
3,COc1ccc(NC(=O)/C(C#N)=C\c2cc(OC)c(OCc3ccc(C(=O)O)cc3)cc2Br)cc1,26.4%
4,CCOC(=O)N1CCC(N2Cc3cccc(C(=O)Nc4c(C)cccc4CC)c3C2=O)CC1,51% (active)
5,O=C(Nc1ccc2sc3ccccc3c(=O)c2c1)c1ccccc1Cl,4.71%
6,COc1ccc(/C=C/C2=CC(C)(C)NC(=S)N2)c(OC)c1,42.8% (active)
7,Cc1ccc(Cl)c(NC(=O)CN2CCN(C=O)CC2)c1,-10.1%
8,COC(=O)C(C)NC(=O)COc1ccc2ccccc2c1 (configuration not stated),8.45%
9,O=C(Nc1ccccc1F)c1ccc(S(=O)(=O)N2CCCCCC2)cc1,18.9%
10,CCC(C)Cn1c(O)cc2nn(-c3nc4ccccc4s3)c(=O)c-2c1C (configuration not stated),0.194%
11,COc1cccc(CNc2nc3nc4c(c(=O)n3[nH]2)CCC4)c1,-3.51%
12,c1ccc(-c2cnc(CN3CCN(c4ccccc4)CC3)o2)cc1,2.4%
13,O=C(Nc1ccc2c(c1)OCO2)C1CC1(Cl)Cl (configuration not stated),-5.38%
14,Cc1ccc(N2CCN(C(=O)c3cccs3)CC2)c(C)c1,-6.62%
15,Cc1nn(-c2ccccc2)c2sc(C(=O)N(Cc3ccco3)C(C)C(=O)NC(C)(C)C)cc12 (configuration not stated),14.2%
16,Cc1cc(/C=C(/C#N)C(=O)Nc2ccc(Cl)cc2)c(C)n1-c1cccnc1,20.6%
17,N#Cc1ccc(CSc2nnc(-c3ccccn3)n2-c2ccc(Cl)cc2)cc1,40% (active)
18,COc1ccc(NC(=O)c2ccc(C#CC(C)(C)O)cc2)cc1,9.08%
19,COc1cccc(Cn2cnc3c([N+](=O)[O-])c(C)c(C)cc32)c1,41% (active)
20,COc1cccc(CNCc2ccc3c(c2)OCO3)c1,-13%
21,Cc1cccc(C(=O)NCC(=O)OCC(=O)N2CC3(C)CC2CC(C)(C)C3)c1 (configuration not stated),15.2%
22,O=C1CC(c2cccc(Cl)c2)CC(O)=C1C=Nc1ccccc1 (configuration not stated),21.6%
23,CCn1c(COc2c(C)cccc2C)nnc1SCc1nc2ccccc2c(=O)[nH]1,40.2% (active)

row,Structure (SMILES),inhibition
1,CC1CCc2c(sc3nc4n(c(=O)c23)CCS4)C1 (configuration not stated),40.6% (active)
2,Cc1cccc(/C=N/NC(=O)CNc2cccc3ccccc23)n1,23.6%
3,O=C(CCl)Nc1cccc(CP(=O)(c2ccccc2)c2ccccc2)c1,9.52%
4,COc1cc(C(=O)N(C)Cc2cccc(OC)c2OC)ccc1OCC(=O)Nc1cccc(C(F)(F)F)c1,20.8%
5,Cc1nn(Cc2ccccc2)c2c1C(c1ccccc1)C(C#N)=C(N)O2 (configuration not stated),30.9%
6,Cc1ccccc1CC1(CO)CCCN(Cc2ccc3c(c2)OCCO3)C1 (configuration not stated),8.67%
7,COC(=O)CC(=O)N1CCN(c2ccc(Cl)c(Cl)c2)CC1,5.73%
8,O=C(Cc1ccc(Cl)c(Cl)c1)Nc1ccc(SC(F)F)cc1,43.5% (active)
9,c1ccc(-c2nnc3n2NC(c2ccc4c(c2)OCO4)S3)cc1 (configuration not stated),51.2% (active)
10,CC(=O)c1cc2c(cc1NC(=O)Cn1nc(-c3ccc(F)cc3)ccc1=O)OCO2,16.5%
11,CCOC(=O)N/N=C/c1cccnc1,5.36%
12,Cc1cccc(Nc2nc(-c3ccccc3)cs2)n1,-40.5%
13,COC(C[C@H](O)CC(=O)[C@@H](C)OCc1ccccc1)OC,7.97%
14,C=CCn1c(SCc2c(C)noc2C)nc2sc3c(c2c1=O)CCC(C)C3 (configuration not stated),-4.33%
15,O=C(CSc1nnc(-c2cccs2)n1Cc1ccco1)c1ccc2c(c1)OCO2,-3.98%
16,O=C(Nc1ccc2cn[nH]c2c1)c1ccc(S(=O)(=O)N2CCOCC2)cc1,-2.72%
17,O=C(CN1CCN(C2CCCCC2)CC1)Nc1ccccc1N1CCCCC1,-10.4%
18,COc1ccc(Nc2cc(=O)n(-c3ccccc3)c3c2c(=O)n(C)c(=O)n3C)cc1,14.6%
19,COc1ccc(/C=C(\C#N)C(=O)ONC2=NCCCCC2)cc1,48.2% (active)
20,Cc1ccc(-n2[nH]c(C)c(/C=N/NC(=O)c3cccc([N+](=O)[O-])c3)c2=O)cc1C,6.18%
21,CSc1nnc2ccc(-c3ccc(C)cc3)nn12,45.7% (active)
22,COc1ccc(C(=O)OCC(=O)NCC2CCCO2)cc1[N+](=O)[O-] (configuration not stated),-1.22%
23,COc1ccc2c(CC(=O)N3CCc4cc(OC)c(OC)cc4C3)coc2c1,8.12%
